# Assay outcomes as filed in PubChem.
# Shown are actives, neighbours in structure and some others; about 12% of the full set was active somewhere.
# HP1b binding inh – HTS for Inhibitors of HP1-beta Chromodomain Interactions with Methylated Histone Tails. Chromobox protein homolog 1 (Homo sapiens), P83916. AlphaScreen HP1-beta / biotin-H3K9me3 peptide binding. Potency, µM (top dose mostly 114 µM), without a hit: top-dose activity change, negative = inhibition, actives largely listed as inhibitors. 390,000 tested, 0.56% active. AID 540317, 2011; further: nearly all actives have a fitted effect of over 70% in size
#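 Compound inhibition of the preformed complex between 50 nM HP1-beta and 50 nM biotinylated H3K9me3 peptide was read by AlphaScreen. Buffer was PBS pH 7.4 with 0.01% Tween-20. Incubations ran 30 min at room temperature, with 10 ug/mL donor/acceptor beads.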
# G9a block – qHTS Assay for Inhibitors of Histone Lysine Methyltransferase G9a; AID 504332, 2011; Histone-lysine N-methyltransferase EHMT2 (Homo sapiens), Q96KQ7; Potency, µM (doses to about 102 µM), inactives show at the highest dose activity, negative = inhibition, most hits filed as inhibitors; 350,000 tested, 8.8% active; G9a H3K9 monomethylation, AlphaScreen, 2 h; further: on the % scale 0 is the no-effect control and ±100 the full control effect; nearly all actives have a fitted effect of over 75% in size
#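 Quantitative HTS format: methyltransferase activity on a biotin-tagged H3K9 peptide is measured by AlphaScreen, using a rabbit anti-monomethyl-H3K9 antibody with streptavidin donor and anti-IgG acceptor beads. Final levels are 20 nM enzyme, 500 nM peptide, 20 uM SAM; 2 h RT.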
# BAZ2B block – qHTS Assay for Inhibitors of BAZ2B | 360,000 tested, 4.4% active | Potency, µM (highest dose often 114 µM), for the others: at the highest dose activity change, negative = inhibition, actives largely listed as inhibitors | Bromodomain adjacent to zinc finger domain protein 2B (Homo sapiens), Q9UIF8 | AlphaScreen BAZ2B-H3K14Ac peptide displacement | AID 504333, 2011; further: on the % scale 0 is the no-effect control and ±100 the full control effect; nearly all actives have a fitted effect of over 60% in size
#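 Inhibition is scored as reduced AlphaScreen emission. The BAZ2B/b-H3(5-23)K14Ac complex (50 nM each) in PBS pH 7.4, 0.01% Tween-20 meets compound (up to 110 uM) for 30 min at RT before bead addition.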
# JMJD2A Tudor inh – qHTS Assay for Inhibitors of JMJD2A-Tudor Domain; AlphaScreen JMJD2A-Tudor / H3K4me3 peptide binding; Potency, µM (doses to about 114 µM), without a hit: at the top dose activity change, negative = inhibition, actives largely listed as inhibitors; 390,000 tested, 4.4% active; AID 504339, 2011; further: on the % scale 0 is the no-effect control and ±100 the full control effect; nearly all actives have a fitted effect of over 50% in size
# L3MBTL1 inh – qHTS Assay for the Inhibitors of L3MBTL1. 230,000 tested, 0.66% active. AlphaScreen L3MBTL1–H3K9me1 peptide binding. Potency, µM (doses to about 57.1 µM), for the others: top-dose activity, negative = inhibition, most hits filed as inhibitors; further: on the % scale 0 is the no-effect control and ±100 the full control effect; nearly all actives have a fitted effect of over 60% in size
#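 L3MBTL1 50 nM + b-AHA-H3(1-15)K9me1 75 nM, 30 min RT; compound added, 30 min RT; streptavidin donor/Ni-chelate acceptor beads 10 ug/mL each final, 30 min RT dark; AlphaScreen read.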
# Sfp inh – qHTS Assay for Inhibitors of Bacillus subtilis Sfp phosphopantetheinyl transferase (PPTase); Biochemical Sfp PPTase activity, qHTS; Potency, µM, without a hit: largest response in the series, negative = inhibition, hits mostly inhibitors; 310,000 tested, 3.5% active;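 further: the enzyme is Sfp with the accession as filed and its product quenches rhodamine fluorescence; 0% = enzyme reaction without inhibitor and -100% = no enzyme wells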
#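 After 15 min at room temperature with compound, 15 nM Sfp received 5 uM rhodamine-CoA plus 12.5 uM BHQ-2-ybbR (50 mM Hepes pH 7.6, 10 mM MgCl2). Rate came from the fluorescence difference over 30 min, ex 525/em 598 nm.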
# Numbers without * were called inactive; ? = inconclusive; / = no result given; [ ] = dose if it differs, or a comment. The call rests on the fitted dose curve; in most records, active means well fitted curve in the direction sought with a large enough effect; inconclusive means small, poorly fitted or top-dose-only effect, or another doubt; inactive means no such curve, though single readings can be large; an effect the other way counts as inactive or inconclusive. Potency means the concentration at half of the fitted maximal effect.
SMILES,HP1b binding inh,G9a block,BAZ2B block,JMJD2A Tudor inh,L3MBTL1 inh,Sfp inh
Cc1ccc2nc(Cl)c3cc(C(=O)NCCCN(C)Cc4ccccc4)sc3c2c1,-10%,?,22µM*,?,/,/
CCCCN(C(=O)C1=NN(c2ccccc2)C(=O)CC1)c1c(N)n(CC(C)C)c(=O)[nH]c1=O,20%,?,-4%,-4%,-2%,/
CCOC(=O)c1nn(-c2ccc(C)c(C)c2)c(=O)c(C#N)c1C,29%,45µM*,-38%,-27%,-8%,9%
CCOC(=O)c1nnc(-c2ccc(C)cc2)nc1Sc1ccc(Cl)cc1,34%,-2%[12.7 µM],32%,-4%,/,-4%
Oc1ccc(/C=N/n2c(COc3ccccc3)n[nH]c2=S)cc1O,?,10µM*,?,3.2µM*,/,56µM*
O=C(COC(=O)/C=C/c1cccc(Cl)c1)Nc1ccc2[nH]c(=O)[nH]c2c1,36%,32µM*,-5%,-10%,1%,/
CC1=NN(c2ccccc2)C(=O)/C1=C/c1ccc[nH]1,16µM*,22µM*,11µM*,16µM*,?,7%
COc1ccccc1NCC(=O)c1ccc(C)c(C)c1,-3%,-8%[0.501 µM],?,?,-1%[2.29 µM],-17%
COc1ccc(OCCCN2CCCCCC2)cc1,15%,15%[2.33 µM],-36%,?,/,-3%
COc1ccc(/C=N/Nc2cc(C)nc(-n3nc(C)cc3C)n2)c(OC)c1,-7%,40%[59 µM],-32%,?,-5%,-20%
O=C1OCCN1N=Cc1ccco1,29%,/,/,8%,/,/
O=C(Cc1cccs1)N1CCN(c2nc(-c3ccc(Cl)cc3)cs2)CC1,-12%,71µM*,-6%,-22%,-10%,-15%
OCCCn1c(-c2ccc(F)cc2)csc1=Nc1ccc(F)cc1,?,16µM*,45µM*,40µM*,/,/
CN(CCOc1ccccc1)CC(=O)Nc1cccc(Br)c1,-14%,11µM*,?,1.6µM*,68%,-41%
Cc1ccc(-c2csc(N3CCN(c4cc5c(cc4Cl)nc(-c4ccncc4)n5CCN4CCCCC4)CC3)n2)cc1,-5%,22µM*,?,?,-10%,56µM*
O=C(C(=O)N1CCCCC1)c1cn(CC(=O)N2CCCCCC2)c2ccccc12,2%,19%,-21%,-17%,/,4%
O=S(=O)(c1ccccc1)c1nc(-c2ccc(F)cc2)oc1N1CCCCCC1,-12%,13µM*,?,-22%,/,/
O=C(CSc1nnc(-c2ccc(S(=O)(=O)N3CCCC3)cc2)o1)NCc1ccco1,46%,?,50µM*,-28%,-20%,?
Cc1cc(C)cc(NC(=O)CSc2nnc(COc3ccccc3Cl)o2)c1,39%,-3%[59 µM],8%,11%,/,/
CCC(C)[C@H]1CNCCN1CCc1cccc(F)c1 (stereo partly specified),31%,-13%[2.33 µM],4%,-20%,2%,/
CNC(=O)c1nc[nH]c1C(=O)NC,-2%,?,?,28µM*,/,-22%
